Experiment [1] deals with Wnt5a (protein binding on small-molecule microarray). Description: Wnt5a binders on small-molecule microarray, primary screen, biophysical, 635/667 nm fluorescence (AID 1142).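 Note: fluorescence read at 667 nm with signal to noise per printed feature.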 As to conditions: 635 nm fluorescence, higher = more signal.
A short description of experiment [2]: cell viability in Huh7 cells, primary screen, cytotoxicity control for HCV replication inhibitor project, CellTiter-Glo luminescence, basal, 48 h (AID 1143).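 Note: Huh7 hepatoma cells carrying a hepatitis C replication reporter with no stimulus; test concentration not given here.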 As to conditions: Huh7 HCV replicon, higher = more signal, called active from +8 up or from −8 down.
Experiment [3] in a line: P. aeruginosa biofilm formation inhibitors, primary screen, PAO1 strain, BacTiter-Glo luminescence, LB-PBS (AID 1144). As to conditions: 12 h, higher = more signal.
A short description of experiment [4]: CREB reporter modulators without forskolin, primary screen, cell-based, PC12, CRE-LacZ reporter, unstimulated (AID 1145). As to conditions: no forskolin, luminescence, 4.5 h, higher = more signal, called active from +8 up or from −8 down.
Experiment [5] can be described thus: CREB reporter modulators under forskolin, primary screen, cell-based, PC12, CRE-LacZ reporter, forskolin-stimulated (AID 1146).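 Note: PC12 cells with 6xCRE LacZ reporter stimulated by forskolin 10 µM; beta-galactosidase reporter signal reflecting CREB driven transcription.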 As to conditions: luminescence, 4.5 h, higher = more signal, called active from +8 up or from −8 down.
In experiment [6] the target is Streptavidin (Streptomyces avidinii) (UniProt P22629). Description: streptavidin binders on small-molecule microarray, primary screen, artefact control for SMM compound annotation, biophysical, 635/667 nm fluorescence (AID 1147).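 Note: signal reflects streptavidin binding to arrayed compounds as a control protein.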 The settings on record: streptavidin binding, higher = more signal.
Experiment [7] can be described thus: small-molecule binders of probe aInhba, primary screen, biochemical, small-molecule microarray, 635/667 nm fluorescence (AID 1148).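 Note: score merges 667nm spot fluorescence with signal-to-noise for antibody binding to printed compounds.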 The settings on record: higher = more signal.
In experiment [8] the target is Torsin-1A (Homo sapiens) (UniProt O14656). Description: torsin A binders from cell lysate, primary screen, small-molecule microarray, wild-type, 635/667 nm (AID 1149). The settings on record: COS7 hTOR1A-WT lysate, 635 nm fluorescence, higher = more signal.
Experiment [9] shares this target. The experiment is described as follows: small-molecule binders of mutant TOR1A in lysate, primary screen, cell lysate, small-molecule microarray, COS7 lysate, 635/667 nm fluorescence (AID 1150).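 Note: score pools 667 nm emission and signal to noise measuring lysate protein binding.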 As to conditions: COS7 hTOR1A mutant lysate, 635 nm fluorescence, higher = more signal.
Experiment [10] concerns Sonic hedgehog protein (Shh). Description: small-molecule binders of Shh protein, primary screen, biochemical, small-molecule microarray, 635/667 nm fluorescence (AID 1151).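 Note: Shh protein binding to compounds spotted on small-molecule microarray slides; score combines spot fluorescence intensity with signal-to-noise across triplicate slides.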 As to conditions: small-molecule microarray binding, 635 nm fluorescence; higher = more signal.
Experiment [11] is described as follows: E. coli DRC41 culture turbidity changes, primary screen, E. coli filamentation inducer project, strain DRC41, OD650, 48 h (AID 1152).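 Note: E. coli MC1000 strain DRC41 lacking acrAB efflux pump and sulA.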 The settings on record: E. coli DRC41 (acrAB sulA), higher = more signal, called active from +8 up or from −8 down.
Experiment [12] can be described thus: small-molecule binders of probe aLefty1, primary screen, biochemical, small-molecule microarray, 635/667 nm fluorescence (AID 1153).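 Note: score merges spot fluorescence with signal-to-noise ratio from the scanned slide images.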 The settings on record: higher = more signal.
Experiment [13] can be described thus: PSAC antagonists in infected red cells, primary screen, cell-based, P. falciparum Indochina, OD700, 1 h (AID 1154). The settings on record: P. falciparum Indochina infected RBC osmotic lysis, higher = more signal, called active from +8 up or from −8 down.
Experiment [14] can be described thus: PSAC antagonists in infected red cells, primary screen, cell-based, P. falciparum Indochina, OD700, 2 h (AID 1155).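 Note: lysis reports solute entry through the parasite surface anion channel PSAC; channel blockers reduce lysis of infected cells.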 The settings on record: P. falciparum Indochina infected erythrocytes, osmotic lysis OD700; higher = more signal, called active from +8 up or from −8 down.
Experiment [15] in a line: osmotic lysis modulators in infected erythrocytes, primary screen, PSAC antagonist project, cell-based, P. falciparum Indochina, OD700, 3 h (AID 1156). The settings on record: higher = more signal, called active from +8 up or from −8 down.
Experiment [16] can be described thus: PSAC antagonists in infected red cells, primary screen, cell-based, P. falciparum Indochina, OD700, 18 h (AID 1157). The settings on record: P. falciparum Indochina infected erythrocytes, osmotic lysis OD700, 18 h; higher = more signal, called active from +8 up or from −8 down.
Experiment [17] is described as follows: modulators of S6 phosphorylation in cells, primary screen, cell-based, A549, cytoblot, luminescence, serum-stimulated (AID 1158).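 Note: serum-stimulated A549 lung adenocarcinoma cells; signal is phosphorylated S6 detected by cytoblot immunostaining with HRP secondary.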 As to conditions: A549 phospho-S6 cytoblot, 5 h, higher = more signal.
The target in experiment [18] is NADPH oxidase 2 (Homo sapiens) (UniProt P04839). The experiment is described as follows: NOX2-dependent H2O2 signal modulators, primary screen, NOX inhibitor project, cell-based, HEK293-NOX2, PMA-stimulated, Amplex Red fluorescence (AID 1159). Note: test concentration not given here. As to conditions: 45 min, higher = more signal, called active from +8 up or from −8 down.
The target in experiment [19] is NADPH oxidase 4 (Homo sapiens) (UniProt Q9NPH5). The experiment is described as follows: NOX4-dependent H2O2 signal modulators, primary screen, NOX inhibitor project, cell-based, HEK293-NOX4, tetracycline-induced, Amplex Red fluorescence (AID 1160). The settings on record: 45 min, higher = more signal, called active from +8 up or from −8 down.
The target of experiment [20] is NADPH oxidase 5 (Homo sapiens) (UniProt Q96PH1). The experiment is described as follows: NOX5-dependent H2O2 signal modulators, primary screen, NOX inhibitor project, cell-based, HEK293-NOX5, Amplex Red fluorescence (AID 1161). The settings on record: HEK293-NOX5, ionomycin, 45 min, higher = more signal.

Active and inactive are the calls of the source. Unless noted, the rule behind the calls is not given here.

Sequence of NADPH oxidase 4 (Homo sapiens) (Q9NPH5 whole entry, looked up): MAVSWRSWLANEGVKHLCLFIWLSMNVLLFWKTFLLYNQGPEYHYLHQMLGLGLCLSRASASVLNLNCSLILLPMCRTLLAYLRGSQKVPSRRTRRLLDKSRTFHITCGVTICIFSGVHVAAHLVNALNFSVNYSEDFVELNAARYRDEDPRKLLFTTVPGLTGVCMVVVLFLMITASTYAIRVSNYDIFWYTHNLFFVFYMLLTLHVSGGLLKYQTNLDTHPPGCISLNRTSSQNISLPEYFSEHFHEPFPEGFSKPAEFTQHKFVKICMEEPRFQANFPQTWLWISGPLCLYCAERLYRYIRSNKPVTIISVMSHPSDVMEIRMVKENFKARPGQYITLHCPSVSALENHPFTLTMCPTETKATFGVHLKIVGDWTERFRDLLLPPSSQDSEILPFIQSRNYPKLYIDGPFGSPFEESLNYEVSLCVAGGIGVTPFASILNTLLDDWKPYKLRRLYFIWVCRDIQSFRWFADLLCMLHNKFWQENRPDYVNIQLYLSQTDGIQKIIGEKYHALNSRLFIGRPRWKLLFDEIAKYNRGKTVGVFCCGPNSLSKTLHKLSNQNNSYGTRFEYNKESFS
Sequence of Streptavidin (Streptomyces avidinii) (P22629 whole entry, looked up): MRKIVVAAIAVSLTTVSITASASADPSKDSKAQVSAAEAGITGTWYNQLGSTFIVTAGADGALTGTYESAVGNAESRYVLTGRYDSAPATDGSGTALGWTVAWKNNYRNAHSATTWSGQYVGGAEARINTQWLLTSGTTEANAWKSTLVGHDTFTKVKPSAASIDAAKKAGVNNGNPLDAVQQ
Sequence of Torsin-1A (Homo sapiens) (O14656 whole entry, looked up): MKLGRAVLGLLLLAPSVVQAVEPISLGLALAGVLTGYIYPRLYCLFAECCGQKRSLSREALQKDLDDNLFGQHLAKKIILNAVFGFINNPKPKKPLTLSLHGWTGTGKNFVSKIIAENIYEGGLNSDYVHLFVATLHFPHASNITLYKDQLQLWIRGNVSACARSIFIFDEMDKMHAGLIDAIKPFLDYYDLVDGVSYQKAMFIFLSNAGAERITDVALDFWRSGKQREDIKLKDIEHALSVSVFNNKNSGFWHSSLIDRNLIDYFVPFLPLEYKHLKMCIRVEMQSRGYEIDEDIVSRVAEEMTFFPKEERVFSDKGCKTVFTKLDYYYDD
Sequence of NADPH oxidase 2 (Homo sapiens) (P04839 whole entry, looked up): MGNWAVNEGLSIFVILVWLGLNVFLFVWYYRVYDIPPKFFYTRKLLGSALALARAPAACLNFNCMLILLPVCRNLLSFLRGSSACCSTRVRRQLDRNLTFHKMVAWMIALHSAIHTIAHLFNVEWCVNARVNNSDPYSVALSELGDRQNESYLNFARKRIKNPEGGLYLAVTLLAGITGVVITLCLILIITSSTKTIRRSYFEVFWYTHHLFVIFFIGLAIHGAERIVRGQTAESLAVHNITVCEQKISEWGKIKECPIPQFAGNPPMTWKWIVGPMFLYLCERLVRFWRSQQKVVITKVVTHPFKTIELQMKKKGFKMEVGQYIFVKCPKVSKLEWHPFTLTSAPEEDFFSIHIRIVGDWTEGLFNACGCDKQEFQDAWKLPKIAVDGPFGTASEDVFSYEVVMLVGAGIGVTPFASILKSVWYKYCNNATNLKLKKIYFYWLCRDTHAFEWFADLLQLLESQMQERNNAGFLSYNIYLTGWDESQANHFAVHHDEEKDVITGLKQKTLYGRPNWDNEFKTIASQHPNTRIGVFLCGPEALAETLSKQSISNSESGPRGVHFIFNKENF
Sequence of NADPH oxidase 5 (Homo sapiens) (Q96PH1 whole entry, looked up): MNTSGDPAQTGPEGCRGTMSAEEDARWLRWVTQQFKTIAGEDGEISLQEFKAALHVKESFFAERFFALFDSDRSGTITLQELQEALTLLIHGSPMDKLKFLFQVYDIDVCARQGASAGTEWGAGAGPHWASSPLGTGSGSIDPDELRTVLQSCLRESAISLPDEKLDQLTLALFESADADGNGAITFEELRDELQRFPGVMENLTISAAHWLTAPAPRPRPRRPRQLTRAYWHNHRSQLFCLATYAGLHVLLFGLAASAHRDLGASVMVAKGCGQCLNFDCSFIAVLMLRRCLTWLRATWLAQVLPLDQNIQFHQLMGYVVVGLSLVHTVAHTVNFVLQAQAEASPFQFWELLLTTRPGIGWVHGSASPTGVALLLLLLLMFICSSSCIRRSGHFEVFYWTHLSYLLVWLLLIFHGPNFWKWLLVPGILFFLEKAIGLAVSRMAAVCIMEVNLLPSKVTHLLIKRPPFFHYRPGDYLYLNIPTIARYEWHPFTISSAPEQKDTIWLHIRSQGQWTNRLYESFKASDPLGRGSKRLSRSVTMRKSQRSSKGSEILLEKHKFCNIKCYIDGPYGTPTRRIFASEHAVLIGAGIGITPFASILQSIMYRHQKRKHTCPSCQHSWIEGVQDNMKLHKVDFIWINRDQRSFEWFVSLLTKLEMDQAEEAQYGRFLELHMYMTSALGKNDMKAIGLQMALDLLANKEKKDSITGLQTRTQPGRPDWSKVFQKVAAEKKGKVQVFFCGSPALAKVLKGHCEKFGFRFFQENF

For `C=C(COC)C(=O)CC[C@@H](OC(=O)c1cccnc1)c1ccc(OCCO)cc1`, the composite z-score in experiment [1] is 1.71; in [6] it was -0.23; in [7], 0.0471; with Torsin-1A (Homo sapiens) [8], 0.889; with Torsin-1A (Homo sapiens) [9] it was 0.321; in experiment [10], 1.54. The composite z-score in experiment [12] worked out at 0.235. Moreover, the z-score in experiment [2] was -7.08 (inactive); in [3], 0.403 (inactive); in experiment [4], 5.67 (inactive); in experiment [5], 0.0067 (inactive); in experiment [11] it was -0.717 (inactive); in [13], 7.63 (inactive). For the same compound, the z-score was 2.3 (inactive) in experiment [14]; -1.61 (inactive) in experiment [15]; 1.21 (inactive) in experiment [16]; -0.482 in experiment [17]; 0.838 (inactive) in experiment [18]; 0.211 (inactive) in experiment [19]. Further, in experiment [20], the z-score is -2.85.

On to `Cc1ccc(S[C@]2(C(=O)O)CC(=O)N(Cc3cc(C(F)(F)F)cc(C(F)(F)F)c3)[C@@H]2c2ccc(CO)cc2)cc1`, for which the composite z-score was -0.256 in [1]; -0.882 in experiment [6]; -0.128 in experiment [7]; -0.272 with Torsin-1A (Homo sapiens) [8]; -0.62 in the experiment with Torsin-1A (Homo sapiens) [9]; -1.26 in experiment [10]. Also, the composite z-score in experiment [12] is -0.239. Also, the z-score in experiment [2] was 0.0756 (inactive); in [3] it was -0.00769 (inactive); in experiment [4] it was 0.621 (inactive); in experiment [5], 0.573 (inactive); in experiment [11], -1.21 (inactive); in experiment [13], 2.76 (inactive). Moreover, the z-score in [14] was 1.01 (inactive); in experiment [15], 1.44 (inactive); in experiment [16], 0.769 (inactive); in experiment [17], -0.482; in [18], 0.86 (inactive); in experiment [19], -0.271 (inactive). Besides, in experiment [20], the z-score is 0.0502.

With `COc1ccc(CCN2C(=O)[C@@]3(Cc4ccccc42)c2ccccc2C(=O)N(Cc2ccccc2OC)[C@H]3c2ccc(CO)cc2)cc1`, the composite z-score in experiment [1] was -0.166; in experiment [6], -0.491; in experiment [7] it was -0.126; with Torsin-1A (Homo sapiens) [8], -0.194; with Torsin-1A (Homo sapiens) [9], -0.933; in [10] it was -0.384. Moreover, in [12], the composite z-score stood at 0.595. Besides, the z-score was -4.54 (inactive) in experiment [2]; 0.0431 (inactive) in [3]; 0.649 (inactive) in experiment [4]; -0.341 (inactive) in [5]; 2.06 (inactive) in [11]; 1.96 (inactive) in experiment [13]. Besides, the z-score in [14] is -0.373 (inactive); in experiment [15] it was -0.217 (inactive); in experiment [16] it was -1.29 (inactive); in experiment [17], 3.17; in experiment [18], 0.348 (inactive); in [19], -0.797 (inactive). This compound also returned a z-score in experiment [20] of 0.327.

Turning to `CCCNC(=O)[C@@]1(c2ccc([N+](=O)[O-])cc2)CC(=O)N(C2CCCCC2)[C@@H]1c1ccc(CO)cc1`, the composite z-score in experiment [1] was -0.0471; in [6], 0.206; in [7] it was 0.138; with Torsin-1A (Homo sapiens) [8], 0.0388; with Torsin-1A (Homo sapiens) [9] it was 0.455; in experiment [10], 0.511. For the same compound, the composite z-score in experiment [12] was 0.062. Also, the z-score is -1.83 (inactive) in [2]; 0.812 (inactive) in experiment [3]; 0.324 (inactive) in experiment [4]; -0.775 (inactive) in [5]; 0.774 (inactive) in experiment [11]; 2.1 (inactive) in [13]. Besides, the z-score in experiment [14] is 1.01 (inactive); in experiment [15] it was 1.21 (inactive); in experiment [16], 0.988 (inactive); in [17], -0.002; in [18], 0.325 (inactive); in experiment [19] it was 0.901 (inactive). The compound also showed a z-score in [20] of 0.877.

On to `COc1ccc([Si](C)(C)[C@@H]2[C@@H](CCn3cc([C@H](O)c4ccccc4)nn3)O[C@]3(C(=O)N(Cc4ccc(N5CCC5=O)cc4)c4ccccc43)[C@H]2C)cc1`, for which the composite z-score was 0.512 in [1]; -0.105 in [6]; -0.184 in experiment [7]; 2.13 with Torsin-1A (Homo sapiens) [8]; 0.269 with Torsin-1A (Homo sapiens) [9]; 2.02 in [10]. The composite z-score in experiment [12] was -0.696. In addition, the z-score in [2] is -2.65 (inactive); in [3], -1.38 (inactive); in experiment [4] it was 1.03 (inactive); in experiment [5], 0.355 (inactive); in experiment [11] it was 0.893 (inactive); in experiment [13], 18.8 (active). Also, the z-score was 4.31 (inactive) in experiment [14]; 1.66 (inactive) in experiment [15]; 1.19 (inactive) in experiment [16]; 0.759 in experiment [17]; 0.193 (inactive) in experiment [18]; 1.08 (inactive) in experiment [19]. The compound also showed a z-score in experiment [20] of 1.7.

For the origin of these results see PubChem BioAssay.
